Mtb MenB inh – M. tuberculosis MenB inhibitors, primary screen, biochemical, absorbance; MenB enzyme assay, absorbance read-out; inhibition, % (test concentration not listed); hit rate 0.43% among 100,000; in the data active = inhibition above about 21%, passing the limit was not always enough
AID504770 – growth inhibition of E. coli YBA685, primary screen, V. cholerae RctB inhibitors. hit rate 0.27% among 130,000. z-score (test concentration not listed). AID 504770, 2011. E. coli YBA685 rctB-dependent plasmid, OD600 growth, 3 h; stronger effect = lower value; in the data active = z-score below about -2, passing the limit was not always enough
Mtb MbtI inh – MbtI salicylate synthase inhibitors, primary screen, biochemical, fluorescence intensity; AID 493033, 2011; purified MbtI enzyme, fluorescence intensity read-out; P9WFX0; inhibition, % (test concentration not listed); hit rate 0.89% among 100,000; in the data active = inhibition mostly above about 56%, no sharp cut-off; inactive = mostly below about 77%
Target sequence (P9WFX0 whole entry, looked up): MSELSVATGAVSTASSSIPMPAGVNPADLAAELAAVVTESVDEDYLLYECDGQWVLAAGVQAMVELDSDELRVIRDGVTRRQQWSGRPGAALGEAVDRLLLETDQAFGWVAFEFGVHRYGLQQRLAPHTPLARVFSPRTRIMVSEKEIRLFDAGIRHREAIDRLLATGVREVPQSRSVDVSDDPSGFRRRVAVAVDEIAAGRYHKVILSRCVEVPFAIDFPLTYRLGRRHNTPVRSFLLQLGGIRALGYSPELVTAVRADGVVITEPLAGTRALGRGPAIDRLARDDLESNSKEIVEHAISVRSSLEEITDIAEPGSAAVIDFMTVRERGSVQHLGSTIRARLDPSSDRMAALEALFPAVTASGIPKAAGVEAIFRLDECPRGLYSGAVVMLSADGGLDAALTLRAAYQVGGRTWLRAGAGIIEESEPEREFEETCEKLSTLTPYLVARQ
PV pol inh – poliovirus RdRp elongation inhibitors, primary screen, biochemical, fluorescence polarization, total intensity; Genome polyprotein (Poliovirus type 1 (strain Mahoney)), P03300; poliovirus polymerase elongation; stronger effect = lower value; % elongation, % (compound at 16.7 µg/mL); hit rate 0.66% among 150,000; AID 588519, 2011; in the data active = % elongation below about 90%
* = called active by the depositor; i = inactive; / = no result shown; ! = repeats disagree. Compounds with a hit are over-represented: about 1.4% of the library has one in this group of screens.

SMILES	Mtb MenB inh	AID504770	Mtb MbtI inh	PV pol inh
c1ccc(CN2CCN(Cc3ccc4c(c3)OCCO4)CC2)cc1	8	0.25	-2	100
CN(C)CCOC(=O)COc1ccc(Cl)cc1	68*!	-0.3	-11	99
Cn1c(SCc2cnc(-c3ccccc3)s2)nnc1C1COc2ccccc2O1 (configuration not stated)	-8	0.05	-11	102
CCc1c(CN2CCN(c3cccc(C)c3C)CC2)csc1C	/	/	/	56*
O=c1[nH]c2ccccc2[nH]1	8	-0.3	-1	94
O=C(CSc1cccc[n+]1[O-])c1cc2ccccc2o1	/	0.15	98*	99
CCN(CC)c1ccc(NS(=O)(=O)c2cc3[nH]c(=O)c(=O)[nH]c3cc2C)c(C)c1	/	/	/	85*
O=C(O)c1n[nH]c2c1CCC2	-2	0.9	5	103
O=C1NC(=O)/C(=C\c2ccccc2)S1	/	0.3	/	/
CN(C)CCCNCc1cccn1C	4	0.1	0	85*
COc1ccc(-c2n[nH]c(=S)n2/N=C/c2c(C)nn(-c3ccccc3)c2C)cc1OC	-17	0.9	2	101
CSc1nsc(SC)c1NC(=O)OCC1CCCO1 (configuration not stated)	2	-0.25	/	88*
N#Cc1c(Cl)nc(Cl)c(Cl)c1Cl	0	-3.5*	72	76*
COc1ccc(S(=O)(=O)Nc2ccc(O)c(Sc3ncn[nH]3)c2)cc1	-8	-0.9	8	101
CC1(C)CNC(=S)NC1	-9	-0.35	38	94
CN(C)C(=S)Nc1nc2ccccc2s1	-59	1.8	71*	100
O=C1/C(=C\c2ccc(Br)o2)CC/C1=C/c1ccc(Br)o1	-38	0.55	42	43*
O=c1[nH]c(-c2cccnc2)nc2ccccc12	/	2	/	/
COc1ccccc1NC(=O)[C@H](Cc1ccccc1)NC(=O)c1ccco1	-22	-0.6	-5	105
CC(=O)N1C(=O)/C(=C2\SC(=S)N(C(C)C(=O)O)C2=O)c2ccccc21 (configuration not stated)	34*	1.7	9	103
CCOC(=O)N1CCC(NC(c2ccc(F)cc2)c2nnc(-c3ccccc3)o2)CC1 (configuration not stated)	-18	0.5	-16	103
CC(C)OC1(O)C(=O)c2ccccc2C(=O)C1(O)OC(C)C (configuration not stated)	-19	-1.1	/	9.0*
O=C(C1CCC1)N1CCCC(c2nc3c(nnn3Cc3cccc(Cl)c3)c(=O)[nH]2)C1 (configuration not stated)	30	1.4	2	102
CC(C)(CC(=O)O)CC(=O)Nc1cccc(C(=O)O)c1	/	-0.65	/	/
O=C(O)CCCS(=O)(=O)c1ccccc1	35*	0.35	10	101
SMILES	Mtb MenB inh	AID504770	Mtb MbtI inh	PV pol inh
O=C1[C@H]2CSC3(C(=O)c4ccccc4C3=O)N2C(=O)[C@H]2CSC3(C(=O)c4ccccc4C3=O)N12	-5	-0.35	100*	99
S=c1[nH]nc(CCCOc2ccc(Cl)cc2Cl)o1	-39	-0.7	90*	87*
CN1/C(=C/C=C(C#N)C#N)C=Cc2ccccc21	-13	-0.8	-7	104
COc1cc(=O)[nH]c(SCC(=O)Nc2ccc(Br)cn2)n1	-12	-1.4	-4	99
Nc1sc2c(c1C(=O)Nc1ccc(Cl)cc1)CCC2	-3	-0.05	/	89*
Cc1cc(C(=O)CSc2nc3ccccc3n2-c2ccccc2)c(C)n1-c1nccs1	22	1.2	17	109
COc1ccc(-n2cc(C(=O)NC3CCCc4ccccc43)nn2)cc1 (configuration not stated)	2	0.8	-18	100
O=C(CCCN1C(=O)c2ccccc2C1=O)NC1=NCCS1	-17	-0.5	2	100
CN1C(=O)/C(=c2/[nH][nH]c(=O)/c2=C\C=C\c2ccccc2)C(=O)c2ccccc21	-14	1.8	/	84*
COc1ccc(/C=C/C(=O)Nc2ccccc2)cc1	3	-0.75	13	101
c1ccc(-c2noc(-c3ccccc3)n2)cc1	/	1.3	0	/
S=C(NCCc1ccccc1)NNc1nc2ccccc2o1	9	0.5	32	37*
O=C(Nc1ccc(NC(=O)c2ccccc2O)cc1)c1ccccc1	/	1.1	/	/
O=c1[nH]c(=S)n(-c2cccc(Cl)c2)c2c1CN(C1CCCC1)CN2	52*	-0.35	16	99
CN(C)C(=O)CCCc1nc(-c2ccc(Cl)cc2)no1	-18	-2.4*	-8	104
Cc1nc(CSc2nnc(Cc3cccc4ccccc34)n2N)cs1	-28	-3.8	57*	100
CC1CN(c2nnc(-c3cccs3)c3ccccc23)CC(C)O1 (configuration not stated)	2	-2.5*	-6	105
Fc1c(F)c(Oc2ccccc2)c(F)c(F)c1Oc1ccccc1	27*	1.1	-4	102
Cc1ccc(N(C)C(=O)n2nc(C)cc2C)cc1	-22	-0.2	4	/
Cc1cccc(C(C)C)c1NC(=O)COC(=O)c1cccnc1Cl	/	0.35	-1	102
COCCNC(=S)N1CCCN(c2nc3cc(C)ccc3cc2C#N)CC1	21*	-0.6	22	102
Cc1ccc2ncc(C(=O)N3CCc4ccccc4C3)c(=O)n2c1	-10	0.15	106	101
CCS(=O)(=O)c1ccc2oc(=O)c(/C=C(\O)c3oc(C)nc3C)nc2c1	-6	0.55	-3	99
CCCCCCCc1c(COC)[nH]c(=S)[nH]c1=O	-31	-0.5	55*	102
Fc1ccc(Cn2[nH]nnc2=S)cc1	-17	-0.8	69*	96
SMILES	Mtb MenB inh	AID504770	Mtb MbtI inh	PV pol inh
O=C(CSc1nc2ccccc2s1)c1ccc[nH]1	-43	0.3	10	58*
COc1ccccc1N1CCN(C(=O)c2ccccc2C(F)(F)F)CC1	-5	-0.35	-9	100
ONC=NCc1ccccc1OC(F)(F)F	34*	-0.5	7	100
CCN1C(=O)C2C=CC=CC2NC1=S (configuration not stated)	4	-0.7	3	101
CCCCNC(=O)CN1CCN(Cc2cccc(OCC)c2OC)CC1	7	0.35	-6	88*
O=c1[nH]c(SCc2ccccc2)nc2ccccc12	/	0.5	40	/
O=C(O)C1CCCN(S(=O)(=O)Cc2ccccc2)C1 (configuration not stated)	18	-1.1	-6	102
CC(C)Nc1nn(CN2CCN(C(=O)c3ccccc3)CC2)c(=S)s1	-3	-0.5	77*	91
O=C(C1CCCCC1)N(c1ccc(Cl)nn1)C1CCCCC1	-16	0.95	-11	103
CCNc1ncnc2c1nnn2C	/	/	/	103
COc1ccc(S(=O)(=O)N2CCC(NC(=O)NC3CCCC3)CC2)cc1	-14	-0.85	42	102
CCC(=O)N(c1n[nH]c(=S)s1)C1CC1	-13	-0.65	91*	/
CCOc1ccc(CN(C)C(=O)CNC(N)=O)cc1	-19	-0.2	-1	102
CC(c1nc2ccccc2c(=O)[nH]1)N1CCN(Cc2ccc(Cl)s2)CC1 (configuration not stated)	-7	1.1	9	-3.0*
CN1C=C(c2ccccc2)N(c2ccccc2)C1	-26	1.5	/	67*

From PubChem BioAssay
